Common to all, as to test: DAPPL (digital affinity profiling via proximity ligation, sequencing); 10 mM Tris-HCl pH 7.5, 50 mM NaCl, 1 mM DTT, 4% glycerol, room temperature, 30 min; GST-TFs on glutathione beads, 16-mer random dsDNA library, 0.1% formaldehyde crosslink after washing; high values mean tight binding
For one assay, the target named is T1, FLI1 (Homo sapiens, UniProt Q01543 1-452).
T1 sequence: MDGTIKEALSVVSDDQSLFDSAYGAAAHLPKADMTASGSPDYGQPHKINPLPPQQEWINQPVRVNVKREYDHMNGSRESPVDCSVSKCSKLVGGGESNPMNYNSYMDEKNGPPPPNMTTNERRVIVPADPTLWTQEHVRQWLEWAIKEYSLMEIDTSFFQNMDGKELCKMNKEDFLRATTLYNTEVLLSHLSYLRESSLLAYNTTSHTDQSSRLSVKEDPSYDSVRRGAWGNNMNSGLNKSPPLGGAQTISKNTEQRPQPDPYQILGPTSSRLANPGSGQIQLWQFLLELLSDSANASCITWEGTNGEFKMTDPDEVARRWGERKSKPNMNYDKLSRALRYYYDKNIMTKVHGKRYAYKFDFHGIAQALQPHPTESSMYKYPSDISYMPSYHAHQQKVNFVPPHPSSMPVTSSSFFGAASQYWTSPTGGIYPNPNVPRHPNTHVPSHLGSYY
The note with it: protein: recombinant; tags: N-terminal GST; dsDNA, one strand shown. The essentials:
(§1)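 After expression in yeast as GST fusions, human transcription factors were bound to glutathione beads, DNA-barcoded and mixed with a tag-only sample. The pools were incubated with 200 nmole of a 16-mer random double-stranded DNA library in Tris/NaCl/DTT/glycerol buffer (30 min, room temperature), washed and crosslinked with 0.1% formaldehyde. Proximity ligation with BsaI/T4 ligase ran for 1 h at 37 °C, before PCR amplification and sequencing on an Illumina NextSeq500. Binding signal is a hexamer's read frequency for a factor divided by its frequency for the tag-only sample.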

For another assay, the target named is T2, ELK1 (Homo sapiens, UniProt P19419 1-428).
T2 sequence: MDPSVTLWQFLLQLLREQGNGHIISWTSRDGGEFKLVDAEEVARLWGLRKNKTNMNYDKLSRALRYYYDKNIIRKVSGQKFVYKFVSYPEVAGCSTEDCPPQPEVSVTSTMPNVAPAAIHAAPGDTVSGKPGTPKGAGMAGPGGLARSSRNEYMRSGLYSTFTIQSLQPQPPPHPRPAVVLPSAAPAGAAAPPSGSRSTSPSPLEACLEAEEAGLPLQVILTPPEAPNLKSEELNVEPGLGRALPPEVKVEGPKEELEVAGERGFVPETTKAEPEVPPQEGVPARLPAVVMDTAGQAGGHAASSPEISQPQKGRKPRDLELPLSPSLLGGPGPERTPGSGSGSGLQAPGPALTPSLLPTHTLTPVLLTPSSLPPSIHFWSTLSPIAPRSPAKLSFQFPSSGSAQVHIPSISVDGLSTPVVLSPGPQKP
The note with it: protein: recombinant; tags: N-terminal GST; dsDNA, one strand shown. A digest of the protocol: as §1

Another assay has as its target T3, GABPA (Homo sapiens, UniProt Q06546 1-454).
T3 sequence: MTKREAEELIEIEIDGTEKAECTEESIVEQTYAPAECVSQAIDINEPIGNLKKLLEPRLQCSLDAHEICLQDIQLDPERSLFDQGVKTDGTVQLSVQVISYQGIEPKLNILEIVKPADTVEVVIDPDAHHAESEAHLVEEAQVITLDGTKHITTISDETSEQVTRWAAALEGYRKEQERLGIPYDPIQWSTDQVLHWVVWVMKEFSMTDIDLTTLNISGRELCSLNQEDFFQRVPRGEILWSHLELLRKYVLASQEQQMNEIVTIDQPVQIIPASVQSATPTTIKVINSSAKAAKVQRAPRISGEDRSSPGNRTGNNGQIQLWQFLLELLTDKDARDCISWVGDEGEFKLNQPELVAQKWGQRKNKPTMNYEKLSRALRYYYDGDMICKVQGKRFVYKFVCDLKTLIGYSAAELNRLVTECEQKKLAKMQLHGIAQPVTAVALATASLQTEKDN
Conditions: protein: recombinant; tags: N-terminal GST; dsDNA, one strand shown. A digest of the protocol:
as §1

The next assay addresses T4, ERG (Homo sapiens, UniProt P11308 1-479).
T4 sequence: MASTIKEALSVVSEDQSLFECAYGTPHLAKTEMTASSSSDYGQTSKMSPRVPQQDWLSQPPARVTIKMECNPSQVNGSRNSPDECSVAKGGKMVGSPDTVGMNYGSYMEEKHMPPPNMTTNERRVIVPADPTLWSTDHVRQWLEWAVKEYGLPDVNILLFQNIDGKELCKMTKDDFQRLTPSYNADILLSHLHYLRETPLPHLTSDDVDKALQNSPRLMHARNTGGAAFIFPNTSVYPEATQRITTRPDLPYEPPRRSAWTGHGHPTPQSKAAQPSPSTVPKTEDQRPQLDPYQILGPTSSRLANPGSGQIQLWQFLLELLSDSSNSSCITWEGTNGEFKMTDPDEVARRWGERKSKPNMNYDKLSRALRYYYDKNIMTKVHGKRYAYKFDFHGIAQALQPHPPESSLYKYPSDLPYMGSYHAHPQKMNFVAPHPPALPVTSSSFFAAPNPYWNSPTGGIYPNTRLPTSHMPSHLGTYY
The note with it: protein: recombinant; tags: N-terminal GST; dsDNA, one strand shown. The essentials:
as §1

A further assay has as its target ELF1 (Homo sapiens, UniProt P32519 1-619). Conditions: protein: recombinant; tags: N-terminal GST; dsDNA, one strand shown. A digest of the protocol:
as §1

The next assay concerns the target T5, EHF (Homo sapiens, UniProt Q9NZC4 1-300).
T5 sequence: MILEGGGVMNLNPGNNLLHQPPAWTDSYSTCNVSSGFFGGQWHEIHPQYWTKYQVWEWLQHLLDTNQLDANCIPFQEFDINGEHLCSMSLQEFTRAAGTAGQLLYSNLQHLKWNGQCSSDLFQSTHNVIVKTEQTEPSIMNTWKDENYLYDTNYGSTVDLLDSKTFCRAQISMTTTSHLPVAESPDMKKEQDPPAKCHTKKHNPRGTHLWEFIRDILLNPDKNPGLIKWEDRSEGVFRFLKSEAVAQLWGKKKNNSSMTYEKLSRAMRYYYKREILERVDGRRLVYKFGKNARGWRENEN
The note with it: protein: recombinant; tags: N-terminal GST; dsDNA, one strand shown. The essentials:
as §1

For a further assay, the target named is SPI1 (Homo sapiens, UniProt P17947 1-270). Conditions: protein: recombinant; tags: N-terminal GST; dsDNA, one strand shown. A digest of the protocol: as §1
In the next assay the target is SPIB (Homo sapiens, UniProt Q01892 1-262). Conditions: protein: recombinant; tags: N-terminal GST; dsDNA, one strand shown. The essentials: as §1
Another assay concerns the target T6, ELK3 (Homo sapiens, UniProt P41970 1-407).
T6 sequence: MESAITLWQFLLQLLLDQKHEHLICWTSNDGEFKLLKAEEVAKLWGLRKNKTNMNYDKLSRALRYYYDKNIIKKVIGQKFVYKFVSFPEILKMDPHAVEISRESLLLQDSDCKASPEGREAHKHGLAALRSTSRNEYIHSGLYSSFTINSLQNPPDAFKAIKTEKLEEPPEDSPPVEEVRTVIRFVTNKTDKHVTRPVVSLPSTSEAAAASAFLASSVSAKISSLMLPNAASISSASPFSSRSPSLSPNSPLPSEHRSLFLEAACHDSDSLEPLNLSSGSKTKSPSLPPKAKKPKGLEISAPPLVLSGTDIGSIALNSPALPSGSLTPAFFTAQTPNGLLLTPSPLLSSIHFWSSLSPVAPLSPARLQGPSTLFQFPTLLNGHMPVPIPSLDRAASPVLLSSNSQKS
The note with it: protein: recombinant; tags: N-terminal GST; dsDNA, one strand shown. A digest of the protocol: as §1

The target of the next assay is T7, FEV (Homo sapiens, UniProt Q99581 1-238).
T7 sequence: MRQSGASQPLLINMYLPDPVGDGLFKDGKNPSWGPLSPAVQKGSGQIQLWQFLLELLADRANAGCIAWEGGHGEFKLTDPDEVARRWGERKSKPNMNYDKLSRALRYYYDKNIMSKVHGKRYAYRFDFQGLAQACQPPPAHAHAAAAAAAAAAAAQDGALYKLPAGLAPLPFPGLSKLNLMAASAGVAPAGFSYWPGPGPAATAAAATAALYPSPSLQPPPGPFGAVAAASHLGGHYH
The note with it: protein: recombinant; tags: N-terminal GST; dsDNA, one strand shown. The essentials:
as §1

The target in the next assay is ETV5 (Homo sapiens, UniProt P41161 1-510). Conditions: protein: recombinant; tags: N-terminal GST; dsDNA, one strand shown. The essentials:
as §1

The target of the next assay is HSF1 (Homo sapiens, UniProt Q00613 1-529). The note with it: protein: recombinant; tags: N-terminal GST; chain copies: 3; dsDNA, one strand shown. A digest of the protocol:
as §1

A further assay addresses T8, SPIC (Homo sapiens, UniProt Q8N5J4 1-248).
T8 sequence: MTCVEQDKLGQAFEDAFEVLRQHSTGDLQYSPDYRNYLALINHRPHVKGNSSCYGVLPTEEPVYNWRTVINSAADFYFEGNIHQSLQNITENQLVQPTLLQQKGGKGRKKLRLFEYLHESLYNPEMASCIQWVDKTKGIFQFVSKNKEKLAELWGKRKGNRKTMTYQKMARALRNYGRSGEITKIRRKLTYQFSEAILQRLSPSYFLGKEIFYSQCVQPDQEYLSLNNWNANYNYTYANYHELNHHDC
Conditions: protein: recombinant; tags: N-terminal GST; dsDNA, one strand shown. A digest of the protocol:
as §1

The target in a further assay is ELF4 (Homo sapiens, UniProt Q99607 1-663). Conditions: protein: recombinant; tags: N-terminal GST; dsDNA, one strand shown. The essentials: as §1
The next assay deals with T9, ELK4 (Homo sapiens, UniProt P28324-2 1-405).
T9 sequence: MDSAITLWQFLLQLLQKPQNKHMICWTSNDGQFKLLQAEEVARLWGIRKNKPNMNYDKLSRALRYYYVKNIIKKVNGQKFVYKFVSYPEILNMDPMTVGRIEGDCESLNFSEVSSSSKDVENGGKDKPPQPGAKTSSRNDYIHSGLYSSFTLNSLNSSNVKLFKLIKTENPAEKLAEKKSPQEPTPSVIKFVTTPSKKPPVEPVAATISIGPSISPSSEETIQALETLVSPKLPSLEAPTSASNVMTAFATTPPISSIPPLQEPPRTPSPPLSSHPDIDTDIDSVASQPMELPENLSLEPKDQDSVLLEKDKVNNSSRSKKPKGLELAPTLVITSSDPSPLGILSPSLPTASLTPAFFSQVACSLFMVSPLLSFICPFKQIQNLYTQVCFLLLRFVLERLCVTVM
Conditions: protein: recombinant; tags: N-terminal GST; dsDNA, one strand shown. A digest of the protocol: as §1

The target in the next assay is T10, ETV2 (Homo sapiens, UniProt O00321 1-342).
T10 sequence: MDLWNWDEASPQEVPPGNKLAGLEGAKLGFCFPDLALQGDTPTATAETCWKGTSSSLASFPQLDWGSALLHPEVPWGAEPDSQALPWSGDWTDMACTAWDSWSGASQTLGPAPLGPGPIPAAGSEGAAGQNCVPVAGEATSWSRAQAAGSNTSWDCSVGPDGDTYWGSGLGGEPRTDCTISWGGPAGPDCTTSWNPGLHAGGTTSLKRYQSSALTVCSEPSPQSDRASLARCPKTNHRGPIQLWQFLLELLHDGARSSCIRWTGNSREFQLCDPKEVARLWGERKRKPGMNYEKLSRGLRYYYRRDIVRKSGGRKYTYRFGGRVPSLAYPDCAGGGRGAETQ
The note with it: protein: recombinant; tags: N-terminal GST; dsDNA, one strand shown. A digest of the protocol: as §1

Another assay deals with T11, ELF3 (Homo sapiens, UniProt P78545 1-371).
T11 sequence: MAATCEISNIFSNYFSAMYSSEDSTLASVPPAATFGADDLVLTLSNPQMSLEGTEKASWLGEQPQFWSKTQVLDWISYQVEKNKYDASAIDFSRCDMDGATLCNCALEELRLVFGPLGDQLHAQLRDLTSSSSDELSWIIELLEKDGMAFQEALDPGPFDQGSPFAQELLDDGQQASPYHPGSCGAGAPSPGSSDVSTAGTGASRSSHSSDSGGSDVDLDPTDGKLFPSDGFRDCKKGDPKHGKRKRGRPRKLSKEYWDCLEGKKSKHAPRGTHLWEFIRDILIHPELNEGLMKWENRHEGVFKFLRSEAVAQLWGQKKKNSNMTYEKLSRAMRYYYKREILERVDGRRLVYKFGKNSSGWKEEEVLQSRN
Conditions: protein: recombinant; tags: N-terminal GST; dsDNA, one strand shown. A digest of the protocol:
as §1

A further assay has as its target CRX (Homo sapiens, UniProt O43186 1-299). Conditions: protein: recombinant; tags: N-terminal GST; dsDNA, one strand shown. The essentials:
as §1

For the next assay, the target named is ETV1 (Homo sapiens, UniProt P50549 1-477). Conditions: protein: recombinant; tags: N-terminal GST; dsDNA, one strand shown. The essentials: as §1
ETV1, sequence (P50549 whole entry): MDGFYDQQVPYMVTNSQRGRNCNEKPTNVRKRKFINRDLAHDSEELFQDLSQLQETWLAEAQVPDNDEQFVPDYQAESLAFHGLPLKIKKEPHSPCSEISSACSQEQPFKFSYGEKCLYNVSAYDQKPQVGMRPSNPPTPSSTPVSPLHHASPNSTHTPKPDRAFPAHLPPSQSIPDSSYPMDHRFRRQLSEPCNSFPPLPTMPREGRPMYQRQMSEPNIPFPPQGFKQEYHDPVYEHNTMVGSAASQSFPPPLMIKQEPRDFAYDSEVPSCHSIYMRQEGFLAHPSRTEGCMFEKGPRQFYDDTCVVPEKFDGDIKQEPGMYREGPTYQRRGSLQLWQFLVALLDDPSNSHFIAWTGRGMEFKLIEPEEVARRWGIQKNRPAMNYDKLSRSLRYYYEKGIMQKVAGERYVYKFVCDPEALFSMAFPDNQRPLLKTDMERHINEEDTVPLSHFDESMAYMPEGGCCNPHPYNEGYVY

HSF1, sequence (Q00613 whole entry): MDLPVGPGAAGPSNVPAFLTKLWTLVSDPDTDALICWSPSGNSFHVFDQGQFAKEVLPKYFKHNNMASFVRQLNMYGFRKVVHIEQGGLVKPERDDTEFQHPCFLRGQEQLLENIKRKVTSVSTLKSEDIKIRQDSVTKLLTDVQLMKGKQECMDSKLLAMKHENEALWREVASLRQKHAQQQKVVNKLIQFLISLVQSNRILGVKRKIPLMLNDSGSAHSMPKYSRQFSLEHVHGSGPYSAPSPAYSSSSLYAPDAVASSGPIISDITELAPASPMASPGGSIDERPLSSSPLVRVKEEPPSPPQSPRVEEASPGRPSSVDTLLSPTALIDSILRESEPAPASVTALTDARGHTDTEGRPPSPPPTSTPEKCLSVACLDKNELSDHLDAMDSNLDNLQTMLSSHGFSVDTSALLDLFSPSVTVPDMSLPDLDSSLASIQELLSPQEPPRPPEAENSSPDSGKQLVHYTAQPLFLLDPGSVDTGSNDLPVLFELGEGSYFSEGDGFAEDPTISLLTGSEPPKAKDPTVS
ELF4, sequence (Q99607 whole entry): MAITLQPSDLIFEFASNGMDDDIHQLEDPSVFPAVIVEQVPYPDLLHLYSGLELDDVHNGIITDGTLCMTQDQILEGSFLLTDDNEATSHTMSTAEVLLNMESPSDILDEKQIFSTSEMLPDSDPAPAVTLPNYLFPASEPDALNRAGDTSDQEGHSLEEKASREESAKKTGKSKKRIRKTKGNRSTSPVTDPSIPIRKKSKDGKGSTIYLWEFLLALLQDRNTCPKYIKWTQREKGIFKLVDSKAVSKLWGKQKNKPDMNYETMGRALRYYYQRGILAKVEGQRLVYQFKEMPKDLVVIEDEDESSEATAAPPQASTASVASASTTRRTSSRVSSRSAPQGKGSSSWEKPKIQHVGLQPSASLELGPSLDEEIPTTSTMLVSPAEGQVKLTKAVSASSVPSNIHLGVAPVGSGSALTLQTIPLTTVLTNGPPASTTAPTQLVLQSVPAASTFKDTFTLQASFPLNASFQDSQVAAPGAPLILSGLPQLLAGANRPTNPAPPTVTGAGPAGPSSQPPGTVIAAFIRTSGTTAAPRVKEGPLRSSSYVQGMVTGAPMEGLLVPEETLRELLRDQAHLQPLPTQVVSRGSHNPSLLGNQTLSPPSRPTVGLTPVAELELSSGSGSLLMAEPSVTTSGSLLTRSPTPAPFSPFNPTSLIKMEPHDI
SPIB, sequence (Q01892 whole entry): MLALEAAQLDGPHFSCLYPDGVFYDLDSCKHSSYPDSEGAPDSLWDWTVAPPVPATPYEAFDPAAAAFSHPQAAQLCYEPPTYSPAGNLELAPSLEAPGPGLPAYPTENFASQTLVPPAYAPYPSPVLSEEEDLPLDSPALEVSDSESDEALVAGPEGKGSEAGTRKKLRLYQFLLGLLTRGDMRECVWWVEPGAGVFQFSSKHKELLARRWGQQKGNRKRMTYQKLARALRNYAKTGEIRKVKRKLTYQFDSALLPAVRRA
ETV5, sequence (P41161 whole entry): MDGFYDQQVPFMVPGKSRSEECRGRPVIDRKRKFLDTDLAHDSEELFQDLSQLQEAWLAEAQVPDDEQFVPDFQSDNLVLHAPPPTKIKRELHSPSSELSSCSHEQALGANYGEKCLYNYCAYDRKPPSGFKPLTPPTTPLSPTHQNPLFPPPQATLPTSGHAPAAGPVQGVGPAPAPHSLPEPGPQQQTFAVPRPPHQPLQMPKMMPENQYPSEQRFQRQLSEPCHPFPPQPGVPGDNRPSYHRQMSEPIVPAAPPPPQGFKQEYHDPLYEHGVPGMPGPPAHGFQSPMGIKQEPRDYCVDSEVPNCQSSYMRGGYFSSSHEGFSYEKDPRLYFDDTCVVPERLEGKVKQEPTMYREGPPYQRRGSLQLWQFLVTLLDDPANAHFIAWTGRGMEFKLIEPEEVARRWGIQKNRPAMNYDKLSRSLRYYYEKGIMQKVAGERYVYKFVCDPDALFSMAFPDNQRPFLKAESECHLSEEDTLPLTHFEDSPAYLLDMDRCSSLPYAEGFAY
ELF1, sequence (P32519 whole entry): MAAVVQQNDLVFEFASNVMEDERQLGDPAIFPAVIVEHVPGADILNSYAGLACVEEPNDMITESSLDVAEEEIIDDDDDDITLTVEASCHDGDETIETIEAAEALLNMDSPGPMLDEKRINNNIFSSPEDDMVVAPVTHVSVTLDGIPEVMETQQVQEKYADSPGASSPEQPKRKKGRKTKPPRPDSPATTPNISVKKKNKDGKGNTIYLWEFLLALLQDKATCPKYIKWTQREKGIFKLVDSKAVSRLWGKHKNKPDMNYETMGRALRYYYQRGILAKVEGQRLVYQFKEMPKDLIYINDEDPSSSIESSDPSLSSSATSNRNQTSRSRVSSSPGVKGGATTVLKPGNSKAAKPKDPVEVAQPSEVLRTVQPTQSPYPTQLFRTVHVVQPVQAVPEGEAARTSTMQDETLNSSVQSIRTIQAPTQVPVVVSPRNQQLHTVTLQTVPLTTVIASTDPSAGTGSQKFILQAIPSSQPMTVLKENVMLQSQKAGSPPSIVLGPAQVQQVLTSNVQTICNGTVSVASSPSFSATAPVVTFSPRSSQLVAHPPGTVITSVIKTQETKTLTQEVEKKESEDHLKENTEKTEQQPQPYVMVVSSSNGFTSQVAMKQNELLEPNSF
CRX, sequence (O43186 whole entry): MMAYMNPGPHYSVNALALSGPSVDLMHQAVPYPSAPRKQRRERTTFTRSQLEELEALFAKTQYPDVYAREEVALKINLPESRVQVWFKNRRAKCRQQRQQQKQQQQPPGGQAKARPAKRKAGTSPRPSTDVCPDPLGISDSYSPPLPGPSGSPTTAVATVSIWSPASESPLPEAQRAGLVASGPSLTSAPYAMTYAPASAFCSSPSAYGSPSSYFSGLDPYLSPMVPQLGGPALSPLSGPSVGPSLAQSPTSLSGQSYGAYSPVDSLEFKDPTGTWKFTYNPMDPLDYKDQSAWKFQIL

For the sequence CTATCC, the binding signal with FLI1 is 1.45 fold enrichment (6-mer frequency, TF over GST control); in the assay with ELK1, 1.4 fold enrichment (6-mer frequency, TF over GST control); with GABPA it was 1.29 fold enrichment (6-mer frequency, TF over GST control); with ERG, 1.34 fold enrichment (6-mer frequency, TF over GST control); with ELF1 it was 1.38 fold enrichment (6-mer frequency, TF over GST control); with EHF, 1.29 fold enrichment (6-mer frequency, TF over GST control). Besides, the binding signal is 1.28 fold enrichment (6-mer frequency, TF over GST control) in the assay with SPI1; 1.4 fold enrichment (6-mer frequency, TF over GST control) with SPIB; 1.48 fold enrichment (6-mer frequency, TF over GST control) with ELK3; 1.39 fold enrichment (6-mer frequency, TF over GST control) in the assay with FEV; 1.49 fold enrichment (6-mer frequency, TF over GST control) with ETV5; 1.25 fold enrichment (6-mer frequency, TF over GST control) with HSF1. Moreover, the binding signal in the assay with SPIC is 1.36 fold enrichment (6-mer frequency, TF over GST control); in the assay with ELF4, 1.34 fold enrichment (6-mer frequency, TF over GST control); with ELK4 it was 1.56 fold enrichment (6-mer frequency, TF over GST control); in the assay with ETV2 it was 1.49 fold enrichment (6-mer frequency, TF over GST control); with ELF3, 1.31 fold enrichment (6-mer frequency, TF over GST control); with CRX, 1.31 fold enrichment (6-mer frequency, TF over GST control). In addition, in the assay with ETV1, the binding signal is 1.36 fold enrichment (6-mer frequency, TF over GST control).

The values are drawn from PMC7862700, “An all-to-all approach to the identification of sequence-specific readers for epigenetic DNA modifications on cytosine”.
